# PubChem BioAssay AID488969 (Vanderbilt High Throughput Screening Facility, 2010)
# Whole data set: some 110,000 compounds, median “z-score” near -0.1, cut for the highest 2% near 2. For the sample, the highest values were picked, then their nearest neighbours and some compounds at random. Activity calls are given as the source filed them.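 Rule for the calls: active = z-score in the third read window above 3 or below -3; inactive = the rest.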
# Target: Metabotropic glutamate receptor 8 (Rattus norvegicus) (UniProt P70579)
# Sequence (P70579 whole entry, looked up): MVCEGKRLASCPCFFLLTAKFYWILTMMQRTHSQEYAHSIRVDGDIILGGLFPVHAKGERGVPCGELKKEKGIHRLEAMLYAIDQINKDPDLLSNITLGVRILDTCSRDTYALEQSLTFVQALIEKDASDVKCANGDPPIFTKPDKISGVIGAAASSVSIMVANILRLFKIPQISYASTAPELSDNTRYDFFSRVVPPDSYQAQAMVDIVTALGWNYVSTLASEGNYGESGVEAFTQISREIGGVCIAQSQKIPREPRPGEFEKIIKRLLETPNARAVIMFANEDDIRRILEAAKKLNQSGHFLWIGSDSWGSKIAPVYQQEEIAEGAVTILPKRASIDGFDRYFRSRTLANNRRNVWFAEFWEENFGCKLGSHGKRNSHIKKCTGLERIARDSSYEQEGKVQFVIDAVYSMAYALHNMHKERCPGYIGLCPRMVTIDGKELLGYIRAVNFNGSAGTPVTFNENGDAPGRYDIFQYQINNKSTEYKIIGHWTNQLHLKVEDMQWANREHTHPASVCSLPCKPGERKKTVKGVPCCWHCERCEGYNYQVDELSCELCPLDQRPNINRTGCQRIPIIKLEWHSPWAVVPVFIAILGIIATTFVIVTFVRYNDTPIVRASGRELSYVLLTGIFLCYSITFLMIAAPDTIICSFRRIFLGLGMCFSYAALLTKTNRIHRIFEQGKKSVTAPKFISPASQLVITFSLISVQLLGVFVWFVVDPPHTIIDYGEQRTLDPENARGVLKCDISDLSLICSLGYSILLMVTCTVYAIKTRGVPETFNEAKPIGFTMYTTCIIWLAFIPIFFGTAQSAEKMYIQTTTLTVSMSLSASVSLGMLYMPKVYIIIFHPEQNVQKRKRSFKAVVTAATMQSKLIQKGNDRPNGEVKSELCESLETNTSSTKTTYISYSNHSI
# Test: rat mGluR8 modulators via GIRK flux, primary screen, cell-based, thallium flux, HTS (AID 488969)
# Details: HEK293 rat mGluR8, GIRK (G protein-gated inwardly rectifying potassium channel) thallium flux, FluoZin2; at 10 µM; stronger effect = higher value; submaximal glutamate (EC20) added with thallium
row,SMILES,z-score
1,COc1cccc(N2CCN(Cc3nc(N)nc(Nc4ccccc4OC)n3)CC2)c1,-0.203
2,O=C(Nc1ccccc1)/C(=C\c1ccc2c(c1)OCO2)NC(=O)c1ccco1,-0.0407
3,C/C(CC(=O)NCC(C)C)=N\NC(=O)COc1cc(C)c(Br)cc1Br,5.36 (active)
4,COc1cc2c(=O)n(CCCN3CCOCC3)c(=S)[nH]c2c(OC)c1OC,2.07
5,COc1ccccc1NC(=S)NCCc1ccccc1,-0.188
6,O=C(COc1ccc(S(=O)(=O)NC2CCCCC2)cc1Cl)N1CCN(c2ccccc2)CC1,1.16
7,COC(=O)C(NC(=O)c1ccco1)(Nc1cc(C)ccn1)C(F)(F)F (stereo not drawn),0.329
8,S=C(Nc1ccc(Cl)cc1)N1CCCCC1,-0.262
9,CC(C)COC(=O)c1cccc2c1-c1ccccc1/C2=N\O,-0.108
10,Cc1ccccc1C(=O)Oc1cccc(Nc2ncnc3ccccc23)c1,-1.4
11,O=C1CN(C(=O)CSc2nc3ccccc3c(=O)n2Cc2ccc(F)cc2)c2ccccc2N1,3.79 (active)
12,CCOC(=O)Cc1csc(NC(=O)c2ccc(NC(C)=O)cc2)n1,0.627
13,Cc1cc(NC(=O)CSc2nnc(-c3cccnc3)n2C)no1,0.0216
14,C/C(=N\O)C(C)/[N+]([O-])=C/c1nc(C)c(C)n1O (stereo not drawn),1.53
15,Cn1cccc1C1Nc2ccccc2NC2=C1C(=O)CC(C)(C)C2 (stereo not drawn),-0.491
16,O=C(Nc1nnc(SCc2ccc(F)cc2)s1)C1CC(=O)N(c2ccc3c(c2)OCCO3)C1 (stereo not drawn),3.68 (active)
17,COCCN(Cc1ccccc1)C(=S)Nc1ccc(OC(F)F)cc1,-0.227
18,CCOC(=O)CSc1nnc(CNc2cccc(Cl)c2)n1C,1.12
19,CC(Oc1ccc(Cl)cc1Cl)C(=O)NC(=S)N1CCc2ccccc21 (stereo not drawn),12.9 (active)
20,CCC(C)NC(=O)c1ccc(CSCc2cccc(F)c2)o1 (stereo not drawn),-0.863
21,COc1cccc(Nc2ncnc3ccccc23)c1,-0.25
22,O=C(CCN1C(=O)C2CC=C(Cl)CC2C1=O)NCc1ccco1 (stereo not drawn),-0.187

row,SMILES,z-score
1,COC(=O)c1cc(NC(=O)c2cc(C)oc2C)cc(C(=O)OC)c1,0.433
2,O=C(CCCN1C(=O)c2ccccc2C1=O)OC1CSCC1NC(=O)c1ccccc1 (stereo not drawn),-0.17
3,CC(C)COC(=O)c1nnsc1NC(=O)Nc1ccccc1,0.142
4,COC(=O)c1ccccc1NC(=O)CN(c1ccccc1)S(=O)(=O)N(C)C,-1.07
5,Cc1c(Cl)cccc1NC(=S)NC1CCN(Cc2ccccc2)CC1,-0.67
6,COc1ccc(/C=C2\NC(=S)N(CC3CCCO3)C2=O)c(OC)c1C (stereo not drawn),2.32
7,Cc1ccc(CSc2nnc(-c3ccc(S(=O)(=O)N4CCCC4)cc3)o2)cc1,1.62
8,C=CCN(CC=C)C(=S)NCCc1ccc(OC)c(OC)c1,-0.0119
9,Cc1cc(C)nc(N2CCCC(C(=O)NCCc3ccc(F)cc3)C2)n1 (stereo not drawn),3.52 (active)
10,CCn1c(=S)[nH]c2ccccc21,0.63
11,CCCc1cc(-c2n[nH]c(=S)n2CC(C)C)cs1,4.16 (active)
12,CC1CCCN(c2ccc(C(=O)OCC(=O)N3c4ccccc4Sc4ccccc43)cc2[N+](=O)[O-])C1 (stereo not drawn),-0.269
13,CCc1ccc(/C=N/NC(=O)C(=O)NCCCN2CCOCC2)cc1,-0.174
14,COc1ccc(S(=O)(=O)N(C)CC(=O)Nc2ccccc2OC)cc1,-0.484
15,O=C(Cn1c(=O)oc2ccccc21)NCc1ccco1,0.455
16,Cc1ccc(S(=O)(=O)N2CC(O)CC2C(=O)Nc2ccc3c(c2)CCC3)cc1 (stereo not drawn),2.07
17,c1ccc(OCCSc2nc3ccccc3[nH]2)cc1,2.69
18,CCOC(=O)CCc1c(C)c2ccc(OCC(=O)N(CC)CC)c(C)c2oc1=O,-0.0102
19,CN(C)S(=O)(=O)N(CC(=O)Nc1ccccc1)c1ccccc1,0.311
20,CCCCNC(=S)N/N=C1\CCCCc2ccccc21,2.17
21,COc1ccccc1-c1nc2cc3ccccc3cc2nc1-c1ccccc1OC,-0.377
22,O=C(NCc1ccc2c(c1)OCO2)C1CCN(Cc2cnn(-c3ccccc3)c2-n2cccc2)CC1,3.14 (active)

row,SMILES,z-score
1,CCCCOc1ccc(Br)cc1/C(C)=N/NC1=NCCN1,1.54
2,O=C(O)CN1C(=O)C2(OCCCO2)c2ccccc21,0.0511
3,Cc1ccc(OCC(=O)Nc2ccc(S(=O)(=O)Nc3onc(C)c3C)cc2)cc1,0.0571
4,O=C(O)C1C2C=CC3(CN(C4CCCC4)C(=O)C13)O2 (stereo not drawn),2.75
5,Cc1cc(C)n2nc(SCc3cc(=O)n4ccccc4n3)nc2n1,-0.0377
6,CCOc1cc(CNCCSc2nnnn2C)cc(Br)c1OCc1ccccc1F,0.196
7,CCC(c1nnc(SCC(=O)Nc2nnc(-c3ccccc3)o2)o1)N(C)C (stereo not drawn),-0.0751
8,O=C1CC(C(=O)Nc2ccccc2)C2(CCCC2)O1 (stereo not drawn),-0.154
9,O=C(Cn1c(CC(=O)N2CCOCC2)nc2ccccc21)Nc1ccc2c(c1)OC(F)(F)O2,1.15
10,Cc1ccc(OCc2n[nH]c(=S)n2C2CCCCC2)cc1,-1.04
11,CC(/C=N/n1c(-c2ccc(Cl)cc2)n[nH]c1=S)=C\c1ccco1,6.09 (active)
12,N=C1/C(=C/c2cccn2-c2cccc([N+](=O)[O-])c2)C(=O)N=C2SC=CN12,-0.207
13,O=C(CNc1ccccc1)N/N=C/c1ccc([N+](=O)[O-])o1,-0.389
14,NC(=S)N/N=C/c1ccc(C(F)(F)F)cc1,0.721
15,Cc1ccccc1-c1nnc(Cc2ccccc2)o1,-0.211
16,COc1cccc(-c2noc(C3CCCN(S(=O)(=O)c4cccc(Cl)c4C)C3)n2)c1 (stereo not drawn),0.354
17,Cc1ccc(Nc2nnc(SC/C(O)=C(\C#N)c3nc4ccccc4[nH]3)s2)c(C)c1,-0.166
18,CCOC(=O)C1CCCN(C(=O)c2ccco2)C1 (stereo not drawn),0.661
19,CC(NS(=O)(=O)c1ccc(CCC(=O)NCc2cccnc2)cc1)c1ccccc1 (stereo not drawn),0.0386
20,CC(=O)c1cccc(NC(=O)Cn2cc3c(n2)CCCC3)c1,-0.279
21,CCOc1ccc(/C=C(\C#N)C(=O)Nc2cccnc2)cc1,-0.416
22,Cc1ccc(C)c(N2CCN(C(=O)c3csc(C)c3C)CC2)c1,0.0161

row,SMILES,z-score
1,O=C(NCc1cccnc1)c1ccc2c(=O)n(CCCN3CCCC3=O)c(=S)[nH]c2c1,-0.116
2,COc1cc(C(=O)NCc2nnc(SCC(=O)NCc3ccccc3)o2)cc(OC)c1OC,1.55
3,Cc1ccc(/C=C/C(=O)c2cc(Br)ccc2OC(=O)c2ccco2)cc1,-0.117
4,Cc1ccc(-c2cnc(NC(=O)CCC(=O)N(C)Cc3ccccc3)n2C)cc1,-0.765
5,COCc1cc(C)nc2sc(C(=O)N3CCCCC3)c(N)c12,0.33
6,O=C(C(=O)N1CCc2ccccc2C1)c1cn(CC(=O)N2CCCCC2)c2ccccc12,-0.582
7,COCCCNC(=O)/C(=C\c1cccn1C)NC(=O)c1cccs1,0.0671
8,O=C(NC(=S)NCC1CCCO1)c1ccc(Cl)cc1Cl (stereo not drawn),-0.218
9,O=C(c1ccccc1)c1ccc(OCC(O)CN2CCOCC2)cc1 (stereo not drawn),-0.0655
10,COC(=O)c1cc(C(=O)OC)cc(N2C(=O)CC(Sc3nc(C)cc(C)n3)C2=O)c1 (stereo not drawn),0.178
11,CNC(=S)N/N=C/c1c(C)nn(-c2cccc(Cl)c2)c1Cl,-0.134
12,CC(=O)Nc1ccc(S(=O)(=O)NC2(C(F)(F)F)NC(=O)N(C3CCCCC3)C2=O)cc1 (stereo not drawn),-0.0965
13,COc1ccc(CCNc2oc(COc3ccccc3)nc2C#N)cc1,-0.509
14,CCOC(=O)Cc1nnc(Nc2cccc(C)c2)c2ccccc12,-0.988
15,Cc1cccc(S(=O)(=O)Nc2cccc3c2C(=O)c2ccccc2-3)c1,8.14 (active)
16,CC12CCC(C(=O)N(c3ccccc3Cl)C1=O)C2(C)C (stereo not drawn),0.208
17,C/C=C/C=N/Nc1nc(-c2ccc([N+](=O)[O-])cc2)cs1,-0.273
18,COC(=O)c1cc(C#N)c(N(C)Cc2ccccc2)nc1C,-0.154
19,CSc1nccc(Oc2ccc(C#N)cc2)n1,-0.172
20,CC1(C)CC(=O)C=C(NC2CCCCCCC2)C1,-0.289
21,C=C(C)C(C)(C#CCN1CCCC1)OC(C)=O (stereo not drawn),-0.061
22,CC1CC(C)CN(CC(=O)Nc2ccc3c(c2)OCCO3)C1 (stereo not drawn),-0.603

row,SMILES,z-score
1,CCCCNC(=S)N/N=C1\C(=O)c2cccc3cccc1c23,3.16 (active)
2,O=C(COc1ccc(Cl)cc1Cl)NNC(=S)Nc1ccc(F)cc1,7.82 (active)
3,O=C(COc1ccc(Cl)cc1Cl)Nc1nc2n(n1)C(c1ccccc1)CC(=O)N2 (stereo not drawn),-0.56
4,O=S(=O)(Nc1ccc(Cc2ccncc2)cc1)c1cccs1,-0.0895
5,COc1cc(NC(=O)CSCc2cnn(-c3ccccc3)c2-n2cccc2)cc(OC)c1,7.86 (active)
6,O=C1C(C=NCc2ccccn2)=C(O)c2ccccc21,-0.00613
7,CCOC(=O)C1=NN(C(=O)c2ccccc2)C(O)(c2ccc(C)cc2)C1 (stereo not drawn),10.5 (active)
8,CCn1c(N2CCN(C(=S)NCC(C)C)CC2)nc2ccccc21,-0.148
9,O=C(c1ccc(N2CCN(CCO)CC2)nc1)N1CCOCC1,0.0375
10,O=[N+]([O-])c1ccc(-c2csc(N3CCc4ccccc4C3)n2)cc1,-0.0911
11,O=C(O)C1CCN(C(=O)c2ccc(Cl)cc2)CC1,0.000989
12,O=C(O)CCC(=O)N1N=C(c2c(-c3ccccc3)c3cc(Cl)ccc3[nH]c2=O)CC1c1ccco1 (stereo not drawn),-0.219
13,O=C(O)c1cccc(-n2cnnn2)c1,-0.667
14,CC(C)COP(=O)(OCC(C)C)C(Nc1ccccc1)c1ccc2c(c1)OCO2 (stereo not drawn),-0.389
15,S=c1[nH]nc(C2CC2c2ccc(Cl)cc2)n1-c1ccc(Cl)cc1 (stereo not drawn),0.549
16,COC(=O)c1ccc(NC(=O)C23CCC(C)(C(=O)O2)C3(C)C)cc1 (stereo not drawn),2.35
17,CC(C)n1c(O)c(N=Nc2ccccn2)c2ccccc21,2.21
18,CC(/C=N/n1c(C2CCCCC2)n[nH]c1=S)=C\c1ccccc1,2.13
19,CCOC(=O)c1ccc2ncc(C(=O)OCC)c(NCCN(C)C)c2c1,-0.571
20,O=C(Cn1cnc2c(nnn2Cc2ccc(F)cc2)c1=O)N1CCCCC1,0.251
